These results are taken from PubChem BioAssay (Tox21).

The target of experiment [1] is Retinoic acid receptor RXR-alpha (Homo sapiens) (UniProt P19793). Nature of the experiment: qHTS assay to identify small molecule agonists of the RXR signaling pathway (AID 1159527; calls by dose curve; also: nearly all actives have a fitted effect of over 35% in size; also: potency is read from the fitted curve at half-maximal effect). In outline:
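16 hr incubation of compound-treated RXR-alpha-UAS-bla HEK 293T cells (2% charcoal-stripped FBS, 37 C) preceded a 2 hr room-temperature LiveBLAzer FRET substrate step and blue/green fluorescence measurement.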

The nature of experiment [2]: qHTS assay to identify small molecule agonists of the RXR signaling pathway - cell viability counter screen (AID 1159529). Also: nearly all actives have a fitted effect of over 50% in size. Also: potency is read from the fitted curve at half-maximal effect.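 As to activity change, negative = cytotoxicity: HEK 293T cells carrying an RXR-alpha UAS beta-lactamase reporter; series mostly up to about 77 µM.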 In outline: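 In this parallel viability measure, GeneBLAzer RXR-alpha HEK 293T cells (2% charcoal-stripped FBS) were given a 5 hr preincubation, treated with compounds 16 hr at 37 C, and read by CellTiter-Glo luminescence.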
The nature of experiment [3]: qHTS assay to identify small molecule antagonists of the retinoid acid receptor (RAR) signaling pathway - cell viability counter screen (AID 1159551). Also: nearly all actives have a fitted effect of over 35% in size. In outline: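 In this counter screen, the RARE-luciferase line C3RL4 was exposed for 6 h at 37 C and 5% CO2 to compounds with retinol at 1 uM final. Cellular ATP, read by luminescence, served as the viability measure.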
Background: qHTS replaces the single test concentration by a dilution series.

Experiment [4] in a line: qHTS assay to identify small molecule agonists of the retinoic acid receptor (RAR) signaling pathway (AID 1159553). Also: potency is read from the fitted curve at half-maximal effect. The gist of the method:
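In this cell-based screen, 1,000 C3RL4 cells per well were cultured overnight, dosed with test chemicals in DMSO for 6 hr, and assessed for RARE luciferase luminescence.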

A short description of experiment [5]: qHTS assay to identify small molecule antagonists of the estrogen related receptor (ERR) signaling pathway from Tox21 library - cell viability counter screen (AID 1224834). Also: nearly all actives have a fitted effect of over 30% in size. The gist of the method:
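Counter screen run in ERR cells (2,000 cells/well): cells pre-incubated 6 h, then treated with compounds for 17.5 h at 37 C. Fluorescence was read 30 min after CellTiter-Fluor addition.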

Experiment [6] has as its target Luciferin 4-monooxygenase (Photinus pyralis) (UniProt P08659). Nature of the experiment: qHTS assay to identify small molecule inhibitors of firefly luciferase (AID 1224835). Also: nearly all actives have a fitted effect of over 25% in size. Also: potency is read from the fitted curve at half-maximal effect. The gist of the method: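 Inhibition of purified Photinus luciferase is measured by luminescence. Substrate levels (D-luciferin, ATP) sit at their KM values. Each compound is tested in a concentration series.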

Experiment [7] can be described thus: qHTS assay to identify small molecule agonists of the constitutive androstane receptor (CAR) signaling pathway - cell viability counter screen (AID 1224836). Also: series mostly up to about 92 µM; nearly all actives have a fitted effect of over 45% in size. The gist of the method: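 Using CellTiter-Fluor, viability of HepG2 cells harbouring hCAR and CYP2B6-2.2kb was measured following 23 h incubation with a 15-concentration compound series plus PK11195 (0.75 uM final).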

Experiment [8] in a line: qHTS assay to identify small molecule antagonists of the constitutive androstane receptor (CAR) signaling pathway - cell viability counter screen (AID 1224837). Also: series mostly up to about 92 µM; nearly all actives have a fitted effect of over 45% in size. The gist of the method:
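CITCO at 50 nM final was added alongside compounds (15 concentrations) to double-stable hCAR/CYP2B6-2.2kb HepG2 cells. Following 23 hr at 37 C, cell viability was quantified by CellTiter-Fluor fluorescence intensity.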

In experiment [9] the target is Nuclear receptor subfamily 1 group I member 3 (Homo sapiens) (UniProt Q14994). Nature of the experiment: qHTS assay to identify small molecule antagonists of the constitutive androstane receptor (CAR) signaling pathway (AID 1224838). Also: nearly all actives have a fitted effect of over 40% in size. Also: potency is read from the fitted curve at half-maximal effect. The gist of the method: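 Inhibition of CITCO-driven (50 nM final) CYP2B6 reporter expression is measured in HepG2 cells stably carrying hCAR. Fifteen compound concentrations are applied for 24 h at 37 C, followed by luciferase luminescence.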

Experiment [10] has the same target. Nature of the experiment: qHTS assay to identify small molecule agonists of the constitutive androstane receptor (CAR) signaling pathway (AID 1224839). Also: nearly all actives have a fitted effect of over 15% in size. Also: potency is read from the fitted curve at half-maximal effect. As to activation: series mostly up to about 92 µM. In outline: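 Double-stable HepG2 cells (hCAR, CYP2B6-2.2kb) seeded 4 h before compound addition. Exposure 24 h with 0.75 uM PK11195 final. Luciferase detected by ONE-Glo.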
The nature of experiment [11]: qHTS assay to identify small molecule antagonists of the estrogen related receptor signaling pathway with the pleiotropic PPARgamma coactivator (PGC) from Tox21 10K library - cell viability counter screen (AID 1224840; active = well fitted cell-killing curve with a large enough effect in the repeat runs, not every such curve was filed as active; also: nearly all actives have a fitted effect of over 40% in size). In outline: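 Readout: fluorescence intensity from CellTiter-Fluor after 30 min at 37 C/5% CO2. Preceded by 17.5 h treatment of PGC/ERR cells with DMSO-dissolved compounds, added 6 h post-seeding.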

Experiment [12] deals with Thyrotropin receptor (Homo sapiens) (UniProt P16473). Nature of the experiment: qHTS assay to identify small molecule agonists of the thyroid stimulating hormone receptor (TSHR) signaling pathway (AID 1224843; calls by dose curve; also: nearly all actives have a fitted effect of over 45% in size). In outline:
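Agonist activity read as cAMP rise via d2/cryptate HTRF competition, 1 h room-temperature detection, in HEK293 cells expressing TSHR. Fifteen-point titrations, each run in triplicate, with a 30 min room-temperature incubation beforehand.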

Experiment [13] can be described thus: qHTS assay to identify small molecule agonists of the hypoxia (HIF-1) signaling pathway - cell viability counter screen (AID 1224844; calls by dose curve; also: nearly all actives have a fitted effect of over 50% in size). The gist of the method: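 In this counter screen, HRE-bla ME-180 cell viability after 17 hrs of compound exposure at 37C was read by CellTiter-Glo luminescence, multiplexed with the beta-lactamase reporter measurement.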
Experiment [14] in a line: qHTS assay to identify small molecule agonists of H2AX (AID 1224845; active = well fitted activation curve with a large enough effect in the signal ratio in the repeat runs, not every such curve was filed as active; the % refers to the signal ratio). The gist of the method:
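Phospho-H2AX Ser139 measured by HTRF (ex 320 nm; em 665 and 620 nm) after 24 hr antibody incubation. Compounds, 15 concentrations, 0.76% DMSO, were applied to CHO-K1 cells for 3hr at 37C before lysis.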

Experiment [15] in a line: qHTS assay to identify small molecule agonists of the hypoxia (HIF-1) signaling pathway (AID 1224846; active = well fitted activation curve with a large enough effect in the signal ratio in the repeat runs, not every such curve was filed as active; the % refers to the signal ratio). The gist of the method:
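ME-180 HRE-bla reporter cells; compounds in DMSO, 17 h at 37C; read-out beta-lactamase via CCF4-AM FRET.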

A short description of experiment [16]: qHTS assay to identify small molecule antagonists of the retinoic acid receptor (RAR) signaling pathway (AID 1159552; also: nearly all actives have a fitted effect of over 50% in size). The gist of the method: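 C3RL4 RARE-luc cells, overnight plating; retinol 1 uM final added right after compound; 6 hr 37 C; luciferase read at 30 min RT.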
The nature of experiment [17]: qHTS assay to identify small molecule antagonists of the estrogen related receptor (ERR) signaling pathway - cell viability counter screen (AID 1224818). Also: series mostly up to about 46 µM. In outline:
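Viability of ERR cells, CellTiter-Fluor fluorescence; 17.5 h compound exposure at 37 C, DMSO vehicle; 30 min reagent incubation at 37 C/5% CO2.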

Experiment [18] is described as follows: qHTS assay to identify small molecule antagonists of the estrogen related receptor signaling pathway with the pleiotropic PPARgamma coactivator (PGC) cell viability counter screen (AID 1224822; also: series mostly up to about 46 µM). In outline: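 17.5 h compound treatment of PGC/ERR cells at 37 C; readout CellTiter-Fluor fluorescence; run alongside the PGC/ERR antagonist screen to flag cytotoxic compounds.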

Experiment [19] can be described thus: qHTS assay to identify small molecule antagonists of the estrogen related receptor signaling pathway with the pleiotropic PPARgamma coactivator (PGC) from Tox21 10K library (AID 1224841; call rule not given here; also: series mostly up to about 92 µM; actives are mostly falling curves and most rising ones were filed inactive; nearly all actives have a fitted effect of over 50% in size). The gist of the method:
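One-Glo luminescence, measured after half an hour at room temperature, quantified reporter output of PGC/ERR cells. These had been plated at 2,000 per well, incubated 6 h, dosed with compounds in DMSO, then kept 18 h at 37 C.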

Experiment [20] in a line: qHTS assay to identify small molecule agonists of the estrogen related receptor signaling pathway with the pleiotropic PPARgamma coactivator (PGC) from Tox21 10K library (AID 1224842). Also: nearly all actives have a fitted effect of over 15% in size. In outline:
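Luminescence from One-Glo (30 min, room temperature) measured after PGC/ERR cells had 18 h at 37 C with pinned compound (23 nL in DMSO). Cells had been seeded at 2,000 per well and pre-incubated 6 h.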

“And” between values parts separate entries of the source, which are not always exact repeats. Equal values may be shown once. Records with an inconclusive call do not appear. Where a structure was tested more than once in an assay, its records may differ in their call. The source made the active and inactive calls. Unless noted, calls follow the shape of the dose curve; as a rule, active = well fitted curve in the direction sought with a large enough effect in the repeat runs; inconclusive = weak or mixed curves; inactive = no such curve, though single readings can be large; an effect the other way counts as inactive or inconclusive.
% is scaled to controls: 0 for no effect and ±100 for the full control effect.

Sequence of Retinoic acid receptor RXR-alpha (Homo sapiens) (P19793 whole entry, looked up): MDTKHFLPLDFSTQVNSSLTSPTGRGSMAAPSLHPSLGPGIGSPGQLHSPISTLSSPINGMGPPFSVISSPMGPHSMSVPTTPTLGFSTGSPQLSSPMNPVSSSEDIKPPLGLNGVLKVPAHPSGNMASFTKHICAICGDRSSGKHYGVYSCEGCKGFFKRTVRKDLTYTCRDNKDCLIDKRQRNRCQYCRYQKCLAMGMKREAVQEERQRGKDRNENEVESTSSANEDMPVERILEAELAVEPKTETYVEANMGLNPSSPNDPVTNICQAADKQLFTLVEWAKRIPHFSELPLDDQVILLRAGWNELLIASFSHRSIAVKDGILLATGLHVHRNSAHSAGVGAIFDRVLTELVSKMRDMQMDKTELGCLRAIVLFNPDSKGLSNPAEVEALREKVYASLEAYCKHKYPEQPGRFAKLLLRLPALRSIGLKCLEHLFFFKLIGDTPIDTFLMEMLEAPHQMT
Sequence of Luciferin 4-monooxygenase (Photinus pyralis) (P08659 whole entry, looked up): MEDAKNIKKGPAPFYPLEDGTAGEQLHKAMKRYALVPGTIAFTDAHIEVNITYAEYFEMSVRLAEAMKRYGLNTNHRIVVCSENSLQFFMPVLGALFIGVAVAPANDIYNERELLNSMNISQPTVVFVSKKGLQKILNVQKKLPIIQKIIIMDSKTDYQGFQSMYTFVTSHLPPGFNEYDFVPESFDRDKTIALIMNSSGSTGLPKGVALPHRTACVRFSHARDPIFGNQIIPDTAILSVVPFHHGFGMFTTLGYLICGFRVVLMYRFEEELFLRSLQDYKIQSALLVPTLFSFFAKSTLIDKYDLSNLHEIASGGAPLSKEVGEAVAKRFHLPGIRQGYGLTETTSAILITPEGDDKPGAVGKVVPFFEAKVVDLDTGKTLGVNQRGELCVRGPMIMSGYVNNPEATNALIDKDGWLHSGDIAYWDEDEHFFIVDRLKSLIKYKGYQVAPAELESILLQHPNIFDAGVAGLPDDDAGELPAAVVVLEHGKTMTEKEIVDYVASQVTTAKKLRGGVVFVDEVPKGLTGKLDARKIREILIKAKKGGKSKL
Sequence of Thyrotropin receptor (Homo sapiens) (P16473 whole entry, looked up): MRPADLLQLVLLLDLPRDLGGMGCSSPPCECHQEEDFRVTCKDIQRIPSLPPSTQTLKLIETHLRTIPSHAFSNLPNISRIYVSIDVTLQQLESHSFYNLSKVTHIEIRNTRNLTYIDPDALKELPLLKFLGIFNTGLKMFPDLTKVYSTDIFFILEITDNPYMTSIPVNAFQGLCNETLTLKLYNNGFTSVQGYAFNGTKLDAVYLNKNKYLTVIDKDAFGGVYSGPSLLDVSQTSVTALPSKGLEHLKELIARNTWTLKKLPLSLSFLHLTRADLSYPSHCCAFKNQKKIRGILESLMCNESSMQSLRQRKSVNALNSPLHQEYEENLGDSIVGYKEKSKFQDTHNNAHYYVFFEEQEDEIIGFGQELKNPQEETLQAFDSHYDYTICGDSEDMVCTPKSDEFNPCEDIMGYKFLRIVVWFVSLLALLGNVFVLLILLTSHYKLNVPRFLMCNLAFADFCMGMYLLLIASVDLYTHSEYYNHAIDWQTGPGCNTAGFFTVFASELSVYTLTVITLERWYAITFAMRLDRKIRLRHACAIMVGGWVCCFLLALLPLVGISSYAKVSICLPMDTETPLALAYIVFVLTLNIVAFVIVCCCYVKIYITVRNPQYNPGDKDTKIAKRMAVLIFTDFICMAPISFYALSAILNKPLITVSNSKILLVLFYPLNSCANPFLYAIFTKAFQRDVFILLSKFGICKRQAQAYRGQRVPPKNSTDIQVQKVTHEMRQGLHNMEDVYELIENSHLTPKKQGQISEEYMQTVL
Sequence of Nuclear receptor subfamily 1 group I member 3 (Homo sapiens) (Q14994 whole entry, looked up): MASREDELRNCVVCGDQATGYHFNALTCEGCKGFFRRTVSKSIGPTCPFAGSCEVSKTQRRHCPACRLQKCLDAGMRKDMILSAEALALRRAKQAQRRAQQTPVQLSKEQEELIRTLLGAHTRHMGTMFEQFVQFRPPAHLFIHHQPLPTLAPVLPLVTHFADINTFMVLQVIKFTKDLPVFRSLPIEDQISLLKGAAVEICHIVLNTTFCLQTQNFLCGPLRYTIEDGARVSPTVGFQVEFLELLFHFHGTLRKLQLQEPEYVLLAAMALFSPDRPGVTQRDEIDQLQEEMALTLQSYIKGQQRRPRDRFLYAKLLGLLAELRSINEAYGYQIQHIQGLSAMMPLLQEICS

On to `CCCCCOC(C)=O`, for which the Potency in [1] is 0.279 µM (active); in [9] it was 2.2 µM (active) and inactive. Besides, the Potency result in experiment [2], in experiment [4], in experiment [5], in experiment [6], in [7] and in experiment [8] was “inactive” in each case. Besides, the Potency result in experiment [10], in experiment [11], in experiment [12], in experiment [13] and in experiment [14] was “inactive” throughout. For the same molecule, the call in [3] and in experiment [15] was inactive.

As for `CCCCOC(=O)COc1ccc(Cl)cc1Cl`, the Potency entry in [1], in experiment [2], in experiment [16], in experiment [4], in experiment [5] and in experiment [7] was “inactive” each time. For the same molecule, the Potency entry in experiment [8], in experiment [9], in [10], in experiment [11], in experiment [13] and in experiment [14] was “inactive” throughout. For the same molecule, the molecule was called inactive in [3] and in experiment [15]. For the same molecule, in experiment [6], the Potency was 9.05 µM (active) and 10 µM (active).

For the molecule `CCCC(C)=O`, the Potency entry in experiment [1], in experiment [2], in experiment [4], in experiment [5], in experiment [6] and in experiment [7] was “inactive” each time. Besides, the Potency entry in [8], in [9], in experiment [10], in experiment [11], in [13] and in experiment [14] was “inactive” throughout. Besides, the molecule was classed as inactive in experiment [3] and in experiment [15].

As to `CCCCCC1=CCCC1=O`, the Potency entry in experiment [1], in experiment [2], in [16], in experiment [4], in experiment [5] and in experiment [6] was “inactive” each time. Further, the Potency entry in [7], in [8], in [9], in experiment [10], in experiment [11] and in [12] was “inactive” throughout. For the same molecule, the Potency entry in experiment [13] and in experiment [14] was “inactive” throughout. In addition, the outcome in [3] and in [15] was inactive.

Regarding `NNc1nncc2ccccc12`, the activation in experiment [1] is -4.54% [at 15.8 µM] (inactive); in [10], 12.7% [at 19 µM] (inactive); in [12], -1.13% [at 19 µM] (inactive). The activity change, negative = cytotoxicity in [2] is -0.524% [at 15.8 µM] (inactive). The molecule was classed as inactive in [3], in experiment [17] and in experiment [18]. For the same molecule, the Potency entry in experiment [16], in experiment [7], in [8], in experiment [9] and in experiment [13] was “inactive” in each case. The Potency in experiment [4] is 770 nM (active) and 5.17 µM (active); in [10], 12.2 µM (active). The viability change, negative = cytotoxic was 6.05% [at 19 µM] (inactive) in experiment [5] and 3.22% [at 19 µM] (inactive) in experiment [11]. In experiment [14], the activation (H2AX phosphorylation) was 1% [at 31.6 µM] (inactive).

Consider `C=CCNC(N)=S`, for which the Potency entry in [1], in experiment [4], in experiment [5], in experiment [6], in experiment [7] and in [8] was “inactive” in each case. The Potency entry in experiment [9], in experiment [10], in experiment [11], in experiment [12], in experiment [13] and in experiment [14] was “inactive” each time. In addition, in [2], the Potency was 38 µM (active) and inactive. Also, the outcome in experiment [3] and in [15] was inactive.

As to `C#CCN(C)Cc1ccccc1`, the Potency entry in experiment [1], in [2], in [16], in [4], in experiment [5] and in [6] was “inactive” each time. For the same molecule, the Potency entry in [7], in experiment [8], in [9], in experiment [10], in experiment [11] and in experiment [12] was “inactive” each time. In addition, the Potency entry in experiment [13] and in [14] was “inactive” in each case. Also, the outcome in [3], in [17] and in experiment [18] was inactive.

On to `OCC(CO)(CBr)CBr`, for which the Potency entry in [1], in experiment [2], in experiment [16], in experiment [4], in [5] and in experiment [6] was “inactive” throughout. The Potency result in experiment [7], in experiment [8], in [9], in experiment [10], in experiment [11] and in experiment [19] was “inactive” in each case. Besides, the Potency entry in experiment [12], in experiment [13] and in experiment [14] was “inactive” in each case. Besides, the molecule was classed as inactive in [3], in [20] and in [15].
